Data: PubChem BioAssay (NCI)
Where “and” joins values, the source holds several entries; their conditions need not be identical. Equal entries are not always repeated. The panel holds about 83,000 compounds, 20% with a hit somewhere; the sample as a whole holds those more often.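 Note: values are percent growth. 100 is the growth of untreated cells, values between 100 and 0 indicate rising inhibition; between -100 and 0 indicates cell death.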 Calls of active or inactive are those of the source. How the source made its calls: active means growth percent below 10; inactive means the rest.

Key:
Assay in all cases: NCI-60 one-dose screen, 48 h (100 = growth as untreated, 0 = no growth, -100 = all killed)
Conditions in all cases: 10 µM unless noted
HCT-15 colon = test system: HCT-15 colon
HT29 colon = test system: HT29 colon
SNB-75 CNS = test system: SNB-75 CNS
SNB-19 CNS = test system: SNB-19 CNS
U251 CNS = test system: U251 CNS
PC-3 prostate = test system: PC-3 prostate
UACC-62 melanoma = test system: UACC-62 melanoma
SK-MEL-28 melanoma = test system: SK-MEL-28 melanoma
EKVX NSCLC = test system: EKVX NSCLC
SN12C renal = test system: SN12C renal
UO-31 renal = test system: UO-31 renal
TK-10 renal = test system: TK-10 renal
ACHN renal = test system: ACHN renal
CAKI-1 renal = test system: CAKI-1 renal
A498 renal = test system: A498 renal
HL-60(TB) leukemia = test system: HL-60(TB) leukemia
CCRF-CEM leukemia = test system: CCRF-CEM leukemia
SK-MEL-5 melanoma = test system: SK-MEL-5 melanoma
SK-MEL-2 melanoma = test system: SK-MEL-2 melanoma
LOX IMVI melanoma = test system: LOX IMVI melanoma

Measured: growth

Cc1cc(C(C)(C)C)ccc1O
inactive: HCT-15 colon 109% | HT29 colon 106% | SNB-75 CNS 102% | SNB-19 CNS 111% | U251 CNS 94.2% | PC-3 prostate 93.6% | UACC-62 melanoma 109% | SK-MEL-28 melanoma 110% | EKVX NSCLC 112% | SN12C renal 114% | UO-31 renal 86.9% | TK-10 renal 108% | ACHN renal 112% | CAKI-1 renal 101% | A498 renal 96% | HL-60(TB) leukemia 96.9% | CCRF-CEM leukemia 106%

Oc1cc(Cl)ccc1Oc1ccc(Cl)cc1Cl
active: U251 CNS 8.21% | SK-MEL-5 melanoma -32% | UO-31 renal -0.646% | ACHN renal 7.4% | HL-60(TB) leukemia -24.9%
inactive: HCT-15 colon 14.4% | HT29 colon 87.4% | SNB-75 CNS 48.3% | SNB-19 CNS 23.7% | PC-3 prostate 39% | UACC-62 melanoma 24.4% | SK-MEL-28 melanoma 46.8% | EKVX NSCLC 42.7% | SN12C renal 10.9% | TK-10 renal 102% | CAKI-1 renal 90.5% | A498 renal 103% | CCRF-CEM leukemia 24.8%

CC1OC(=O)C(C(C)C)NC(=O)C(C(C)C)OC(=O)C(C(C)C)NC(=O)C(C)OC(=O)C(C(C)C)NC(=O)C(C(C)C)OC(=O)C(C(C)C)NC(=O)C(C)OC(=O)C(C(C)C)NC(=O)C(C(C)C)OC(=O)C(C(C)C)NC1=O (stereo not given)
active: HCT-15 colon -3.27% | HT29 colon -32.3% | SNB-75 CNS -18.5% | SNB-19 CNS -17% | U251 CNS -41.9% | PC-3 prostate -49.8% | SK-MEL-5 melanoma -74.5% | UACC-62 melanoma 5.04% | SK-MEL-28 melanoma -28.8% | SK-MEL-2 melanoma -22.4% | EKVX NSCLC -23.9% | SN12C renal 3.04% | UO-31 renal 6.58% | ACHN renal -16.5% | CAKI-1 renal -5.02% | A498 renal -53.2% | HL-60(TB) leukemia -44.6% | CCRF-CEM leukemia -20.1%

CN1[C@@H](CC(=O)c2ccccc2)CCC[C@H]1CC(=O)c1ccccc1
inactive: HCT-15 colon 97.1% | HT29 colon 108% | SNB-75 CNS 90.6% | SNB-19 CNS 98.4% | U251 CNS 103% | PC-3 prostate 93% | SK-MEL-5 melanoma 102% | UACC-62 melanoma 97.7% | SK-MEL-28 melanoma 103% | EKVX NSCLC 96.7% | SN12C renal 96.6% | UO-31 renal 83.7% | ACHN renal 97.3% | CAKI-1 renal 101% | A498 renal 115% | HL-60(TB) leukemia 116% | CCRF-CEM leukemia 111%

CC(=O)Cc1ccc2c(c1)OCO2
inactive: HCT-15 colon 113% | HT29 colon 98.6% | SNB-75 CNS 117% | SNB-19 CNS 98.8% | U251 CNS 103% | PC-3 prostate 106% | UACC-62 melanoma 103% | LOX IMVI melanoma 100% | SK-MEL-28 melanoma 130% | SK-MEL-2 melanoma 112% | EKVX NSCLC 109% | SN12C renal 101% | UO-31 renal 102% | TK-10 renal 110% | ACHN renal 108% | CAKI-1 renal 96.9% | A498 renal 116% | HL-60(TB) leukemia 77.4% | CCRF-CEM leukemia 108%

O=S(OO)c1cc(Cl)c(O)c(Cl)c1 (stereo not given)
inactive: HCT-15 colon 99.2% | HT29 colon 113% | SNB-75 CNS 78.5% | SNB-19 CNS 104% | U251 CNS 94% | PC-3 prostate 94.7% | SK-MEL-5 melanoma 104% | UACC-62 melanoma 101% | SK-MEL-28 melanoma 98.9% | SK-MEL-2 melanoma 110% | SN12C renal 101% | UO-31 renal 84.2% | TK-10 renal 100% | ACHN renal 100% | CAKI-1 renal 91.3% | A498 renal 82.5% | HL-60(TB) leukemia 103% | CCRF-CEM leukemia 91%

Cc1ccc(N2CCN(CCC#N)CC2)cc1
inactive: HCT-15 colon 97.2% | HT29 colon 103% | SNB-75 CNS 79.5% | SNB-19 CNS 87.9% | U251 CNS 97.8% | PC-3 prostate 92.5% | SK-MEL-5 melanoma 82% | UACC-62 melanoma 98.6% | SK-MEL-28 melanoma 98.7% | SK-MEL-2 melanoma 110% | EKVX NSCLC 95.5% | SN12C renal 96% | UO-31 renal 82.6% | TK-10 renal 89.5% | ACHN renal 101% | CAKI-1 renal 87.1% | A498 renal 137% | HL-60(TB) leukemia 87% | CCRF-CEM leukemia 92%

COC[C@H]1OC(=O)c2coc3c2[C@@]1(C)C1=C(C3=O)[C@@H]2CCC(=O)[C@@]2(C)C[C@H]1OC(C)=O
active: SNB-75 CNS -21% | SK-MEL-5 melanoma -16.9%
inactive: HCT-15 colon 53.8% | HT29 colon 34.4% | SNB-19 CNS 66.2% | U251 CNS 70.5% | PC-3 prostate 25.1% | UACC-62 melanoma 15.7% | SK-MEL-2 melanoma 17.3% | EKVX NSCLC 42.1% | SN12C renal 43.3% | UO-31 renal 31.4% | TK-10 renal 38.8% | ACHN renal 42.2% | CAKI-1 renal 32.2% | HL-60(TB) leukemia 25.8% | CCRF-CEM leukemia 46.6%

CO[C@H]1[C@H](O[C@@H]2C[C@@H]3C/C=C/C(=O)O[C@@H](CO)C[C@H](O)[C@@H]4C[C@H](C)[C@H](C/C=C\C=C\[C@H](C)C[C@H](C2)O3)O4)O[C@@H](C)[C@H](O)[C@H]1O
inactive: HCT-15 colon 47.4% | HT29 colon 66.1% | SNB-75 CNS 56.7% | SNB-19 CNS 52.2% | U251 CNS 40.3% | PC-3 prostate 35% | SK-MEL-5 melanoma 19.2% | UACC-62 melanoma 61.8% | SK-MEL-28 melanoma 76.1% | SK-MEL-2 melanoma 68.8% | EKVX NSCLC 28.7% | SN12C renal 62.6% | UO-31 renal 33.3% | TK-10 renal 32.2% | ACHN renal 66.4% | CAKI-1 renal 61.6% | A498 renal 60.6% | HL-60(TB) leukemia 33.2% | CCRF-CEM leukemia 58.7%

C[C@]12CC[C@H](O)C[C@@H]1CC[C@@H]1[C@@H]2CC[C@]2(C)OC(=O)CC[C@@H]12
inactive: HCT-15 colon 95.2% | HT29 colon 79.6% | SNB-75 CNS 85.8% | SNB-19 CNS 96.6% | U251 CNS 86.9% | PC-3 prostate 92.5% | SK-MEL-5 melanoma 101% | UACC-62 melanoma 93.5% | SK-MEL-28 melanoma 105% | SK-MEL-2 melanoma 108% | EKVX NSCLC 89% | SN12C renal 96.8% | UO-31 renal 83.1% | TK-10 renal 97.5% | ACHN renal 107% | CAKI-1 renal 92.8% | A498 renal 109% | HL-60(TB) leukemia 94.4% | CCRF-CEM leukemia 114%

O=C(O)C(Br)CBr (stereo not given)
inactive: HCT-15 colon 90.8% | HT29 colon 97.6% | SNB-75 CNS 89.5% | SNB-19 CNS 107% | U251 CNS 97% | PC-3 prostate 94.3% | SK-MEL-5 melanoma 98.8% | SK-MEL-28 melanoma 110% | SK-MEL-2 melanoma 85.1% | SN12C renal 98% | UO-31 renal 89.4% | CAKI-1 renal 101% | A498 renal 107% | CCRF-CEM leukemia 96.3%

Nc1ccc(P(=O)(O)O)cc1
inactive: HCT-15 colon 97.4% and 95.9% | HT29 colon 104% and 103% | SNB-75 CNS 95% and 94.5% | SNB-19 CNS 108% and 107% | U251 CNS 102% and 94.7% | PC-3 prostate 99.5% and 92.7% | SK-MEL-5 melanoma 110% and 107% | UACC-62 melanoma 110% and 99.8% | SK-MEL-28 melanoma 117% and 111% | SK-MEL-2 melanoma 120% and 99.4% | EKVX NSCLC 95.7% | SN12C renal 103% and 101% | UO-31 renal 90.8% and 91.8% | TK-10 renal 119% and 97.4% | ACHN renal 98.7% and 105% | CAKI-1 renal 102% and 99.5% | A498 renal 105% and 108% | HL-60(TB) leukemia 136% and 106% | CCRF-CEM leukemia 97.5% and 95.4%

Oc1ccccc1C=NCCN=Cc1ccccc1O
inactive: HCT-15 colon 104% | HT29 colon 108% | SNB-75 CNS 97.6% | SNB-19 CNS 98% | U251 CNS 91.6% | PC-3 prostate 95.1% | SK-MEL-5 melanoma 99.5% | UACC-62 melanoma 98.8% | SK-MEL-28 melanoma 103% | SK-MEL-2 melanoma 106% | SN12C renal 102% | UO-31 renal 92.3% | TK-10 renal 104% | ACHN renal 103% | CAKI-1 renal 102% | A498 renal 77.9% | HL-60(TB) leukemia 115% | CCRF-CEM leukemia 90%

CCCCS(=O)(=O)Cl
inactive: HCT-15 colon 108% | HT29 colon 113% | SNB-75 CNS 93.5% | SNB-19 CNS 110% | U251 CNS 105% | PC-3 prostate 89.6% | SK-MEL-5 melanoma 98.2% | UACC-62 melanoma 106% | SK-MEL-28 melanoma 107% | SK-MEL-2 melanoma 106% | EKVX NSCLC 94.8% | SN12C renal 104% | UO-31 renal 100% | CAKI-1 renal 100% | A498 renal 97.9% | HL-60(TB) leukemia 105% | CCRF-CEM leukemia 103%

COC1C(O)CC(OC2CC(Oc3cc4cc5c(c(O)c4c(O)c3C)C(=O)[C@@H](OC3CC(OC4CC(OC6CC(C)(O)C(OC(C)=O)C(C)O6)C(O)C(C)O4)C(O)C(C)O3)[C@H]([C@H](OC)C(=O)[C@@H](O)[C@@H](C)O)C5)OC(C)C2OC(C)=O)OC1C (stereo not given in full)
active: HCT-15 colon 1.5% | HT29 colon -23.2% | SNB-75 CNS -61.8% | SNB-19 CNS 5.7% | U251 CNS 4.79% | PC-3 prostate -11.5% | SK-MEL-5 melanoma -93.8% | UACC-62 melanoma -83% | LOX IMVI melanoma 3.81% | SK-MEL-2 melanoma -42.1% | EKVX NSCLC -12.7% | SN12C renal 7.02% | UO-31 renal -12.5% | TK-10 renal 2.86% | ACHN renal 2.04% | CAKI-1 renal -25.9% | HL-60(TB) leukemia -23.8% | CCRF-CEM leukemia -8.99%

COc1cc(-c2ccc(N)c(OC)c2)ccc1N
inactive: HCT-15 colon 110% | HT29 colon 97.5% | SNB-75 CNS 76.9% | SNB-19 CNS 102% | U251 CNS 99.2% | PC-3 prostate 105% | SK-MEL-5 melanoma 105% | LOX IMVI melanoma 88.9% | SK-MEL-28 melanoma 111% | SK-MEL-2 melanoma 118% | EKVX NSCLC 96% | SN12C renal 104% | UO-31 renal 93.6% | TK-10 renal 107% | ACHN renal 100% | CAKI-1 renal 92.5% | A498 renal 118% | HL-60(TB) leukemia 118% | CCRF-CEM leukemia 113%

Cc1ccc(P(=O)(O)O)cc1
inactive: HCT-15 colon 107% | HT29 colon 109% | SNB-75 CNS 107% | SNB-19 CNS 97.9% | U251 CNS 101% | PC-3 prostate 107% | SK-MEL-5 melanoma 107% | UACC-62 melanoma 98.6% | SK-MEL-28 melanoma 112% | SK-MEL-2 melanoma 109% | EKVX NSCLC 100% | SN12C renal 97.7% | UO-31 renal 96.6% | TK-10 renal 102% | ACHN renal 109% | CAKI-1 renal 97.2% | A498 renal 115% | HL-60(TB) leukemia 107% | CCRF-CEM leukemia 114%
